Results published in the supplement of paper PMC4022240.
± gives the standard deviation.

Columns and labels:
Assay in all cases: peptide microarray binding signal (635 nm), min-max normalized on array (fraction of array maximum); higher = stronger binding
[1] = target: T1, HaloTag-ATRX ADD domain (163-292)
T1 chain: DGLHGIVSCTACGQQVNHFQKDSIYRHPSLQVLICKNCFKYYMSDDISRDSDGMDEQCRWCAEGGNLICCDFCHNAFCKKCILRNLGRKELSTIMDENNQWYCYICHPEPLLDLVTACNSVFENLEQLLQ
Description: (§1)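 Histone 13-mer peptides were synthesized as cellulose conjugates with a C-terminal 20-atom PEG linker and printed in triplicate on nitrocellulose. The sequence given is the unmodified backbone; PTMs (Kme1/2/3, Kac, Sph/Tph, Rme/Rme2a/Rme2s, Rcit) are listed in the label and the 'peptide modifications' condition. Slides were probed at 4 °C for 1 h with biotin-labelled (HQ)5-HaloTag reader fusions (ATRX-ADD, ING2-PHD) then streptavidin-Alexa647, or with rabbit histone antibodies then anti-rabbit Alexa647. The mean 635 nm signal of the triplicate spots was scaled 0-1 between the lowest and highest values on each array.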

[2] = target: HaloTag-ING2 PHD (mouse Ing2 200-280)
Description: as §1

[3] = target: anti-H3K4me3 antibody ab8580
Description: as §1

[4] = target: anti-H3K9me3 antibody ab8898
Description: as §1

[5] = peptide region: H3 1-13, binder concentration: 1:2,000 dilution
[6] = peptide region: H3 1-13, binder concentration: 1:10,000 dilution
[7] = peptide region: H3 1-13, peptide modifications: H3K4ac H3K9me3, binder concentration: 1:2,000 dilution
[8] = peptide region: H3 1-13, peptide modifications: H3K4ac H3K9me3, binder concentration: 1:10,000 dilution
[9] = peptide region: H2B 17-29, peptide modifications: H2BK28ac, binder concentration: 1:2,000 dilution
[10] = peptide region: H2B 17-29, peptide modifications: H2BK28ac, binder concentration: 1:10,000 dilution
[11] = peptide region: H2B 17-29, peptide modifications: H2BK23ac H2BK28ac, binder concentration: 1:2,000 dilution
[12] = peptide region: H2B 17-29, peptide modifications: H2BK23ac H2BK28ac, binder concentration: 1:10,000 dilution
[13] = peptide region: H2B 17-29, peptide modifications: H2BK24ac H2BK27ac, binder concentration: 1:2,000 dilution
[14] = peptide region: H2B 17-29, peptide modifications: H2BK24ac H2BK27ac, binder concentration: 1:10,000 dilution
[15] = peptide region: H3 1-13, peptide modifications: H3K4ac H3T6ph, binder concentration: 1:2,000 dilution
[16] = peptide region: H3 1-13, peptide modifications: H3K4ac H3T6ph, binder concentration: 1:10,000 dilution
[17] = peptide region: H2B 17-29, peptide modifications: H2BK24ac, binder concentration: 1:2,000 dilution
[18] = peptide region: H2B 17-29, peptide modifications: H2BK24ac, binder concentration: 1:10,000 dilution
[19] = peptide region: H2B 17-29, peptide modifications: H2BK23ac H2BK27ac, binder concentration: 1:2,000 dilution
[20] = peptide region: H2B 17-29, peptide modifications: H2BK23ac H2BK27ac, binder concentration: 1:10,000 dilution
[21] = peptide region: H2B 17-29, peptide modifications: H2BK23ac, binder concentration: 1:2,000 dilution
[22] = peptide region: H2B 17-29, peptide modifications: H2BK23ac, binder concentration: 1:10,000 dilution
[23] = peptide region: H3 1-13, peptide modifications: H3K4ac H3K9me1, binder concentration: 1:2,000 dilution
[24] = peptide region: H3 1-13, peptide modifications: H3K4ac H3K9me1, binder concentration: 1:10,000 dilution

B1: H3 1-13 A R T K Q T A R K S T G G (peptide)
chain: ARTKQTARKSTGG
- peptide microarray binding signal ([1]; peptide region: H3 1-13, binder concentration: 50 nM): 0.0155 ± 0.00087
- peptide microarray binding signal ([1]; peptide region: H3 1-13, binder concentration: 500 nM): 0.0263 ± 0.0017
- peptide microarray binding signal ([2]; peptide region: H3 1-13, binder concentration: 10 nM): 0.0231 ± 0.0017
- peptide microarray binding signal ([2]; peptide region: H3 1-13, binder concentration: 100 nM): 0.00957 ± 0.0015
- peptide microarray binding signal [3, 5]: 0.00185 ± 0.00055
- peptide microarray binding signal [3, 6]: 0.00126 ± 6.5e-05
- peptide microarray binding signal [4, 5]: 0.00196 ± 0.00012
- peptide microarray binding signal [4, 6]: 0.000807 ± 1.5e-05

B2: H3 1-13 A R T Kac Q T A R Kme3 S T G G (peptide)
chain: ARTKQTARKSTGG
- peptide microarray binding signal ([1]; peptide region: H3 1-13, peptide modifications: H3K4ac H3K9me3, binder concentration: 50 nM): 0.0136 ± 0.004
- peptide microarray binding signal ([1]; peptide region: H3 1-13, peptide modifications: H3K4ac H3K9me3, binder concentration: 500 nM): 0.0491 ± 0.024
- peptide microarray binding signal ([2]; peptide region: H3 1-13, peptide modifications: H3K4ac H3K9me3, binder concentration: 10 nM): 0.0828 ± 0.015
- peptide microarray binding signal ([2]; peptide region: H3 1-13, peptide modifications: H3K4ac H3K9me3, binder concentration: 100 nM): 0.0894 ± 0.0073
- peptide microarray binding signal [3, 7]: 0.0339 ± 0.018
- peptide microarray binding signal [3, 8]: 0.0225 ± 0.0063
- peptide microarray binding signal [4, 7]: 0.0825 ± 0.052
- peptide microarray binding signal [4, 8]: 0.0423 ± 0.027

B3: H2B 17-29 A V T K A Q K K D G K Kac R (peptide)
chain: AVTKAQKKDGKKR
- peptide microarray binding signal ([1]; peptide region: H2B 17-29, peptide modifications: H2BK28ac, binder concentration: 50 nM): 0.00194 ± 4.1e-05
- peptide microarray binding signal ([1]; peptide region: H2B 17-29, peptide modifications: H2BK28ac, binder concentration: 500 nM): 0.00486 ± 0.00024
- peptide microarray binding signal ([2]; peptide region: H2B 17-29, peptide modifications: H2BK28ac, binder concentration: 10 nM): 0.00209 ± 2.4e-05
- peptide microarray binding signal ([2]; peptide region: H2B 17-29, peptide modifications: H2BK28ac, binder concentration: 100 nM): 0.00142 ± 1.5e-05
- peptide microarray binding signal [3, 9]: 0.000396 ± 7e-06
- peptide microarray binding signal [3, 10]: 0.000628 ± 6.7e-06
- peptide microarray binding signal [4, 9]: 0.000166 ± 3.6e-06
- peptide microarray binding signal [4, 10]: 0.000346 ± 3.8e-06

B4: H2B 17-29 A V T K A Q Kac K D G K Kac R (peptide)
chain: AVTKAQKKDGKKR
- peptide microarray binding signal ([1]; peptide region: H2B 17-29, peptide modifications: H2BK23ac H2BK28ac, binder concentration: 50 nM): 0.00348 ± 0.00011
- peptide microarray binding signal ([1]; peptide region: H2B 17-29, peptide modifications: H2BK23ac H2BK28ac, binder concentration: 500 nM): 0.00929 ± 0.00055
- peptide microarray binding signal ([2]; peptide region: H2B 17-29, peptide modifications: H2BK23ac H2BK28ac, binder concentration: 10 nM): 0.00442 ± 0.00046
- peptide microarray binding signal ([2]; peptide region: H2B 17-29, peptide modifications: H2BK23ac H2BK28ac, binder concentration: 100 nM): 0.00312 ± 0.00011
- peptide microarray binding signal [3, 11]: 0.002 ± 0.00012
- peptide microarray binding signal [3, 12]: 0.000799 ± 8.3e-06
- peptide microarray binding signal [4, 11]: 0.000529 ± 1.3e-05
- peptide microarray binding signal [4, 12]: 0.000634

B5: H2B 17-29 A V T K A Q K Kac D G Kac K R (peptide)
chain: AVTKAQKKDGKKR
- peptide microarray binding signal ([1]; peptide region: H2B 17-29, peptide modifications: H2BK24ac H2BK27ac, binder concentration: 50 nM): 0.00238 ± 4.6e-05
- peptide microarray binding signal ([1]; peptide region: H2B 17-29, peptide modifications: H2BK24ac H2BK27ac, binder concentration: 500 nM): 0.0059 ± 0.00037
- peptide microarray binding signal ([2]; peptide region: H2B 17-29, peptide modifications: H2BK24ac H2BK27ac, binder concentration: 10 nM): 0.00197 ± 4.6e-05
- peptide microarray binding signal ([2]; peptide region: H2B 17-29, peptide modifications: H2BK24ac H2BK27ac, binder concentration: 100 nM): 0.00177 ± 6.2e-05
- peptide microarray binding signal [3, 13]: 0.00138 ± 0.0002
- peptide microarray binding signal [3, 14]: 0.000685 ± 7.2e-06
- peptide microarray binding signal [4, 13]: 0.000227 ± 4.1e-06
- peptide microarray binding signal [4, 14]: 0.000346 ± 3.8e-06

B6: H3 1-13 A R T Kac Q Tph A R K S T G G (peptide)
chain: ARTKQTARKSTGG
- peptide microarray binding signal ([1]; peptide region: H3 1-13, peptide modifications: H3K4ac H3T6ph, binder concentration: 50 nM): 0.00693 ± 0.00026
- peptide microarray binding signal ([1]; peptide region: H3 1-13, peptide modifications: H3K4ac H3T6ph, binder concentration: 500 nM): 0.0116 ± 0.0014
- peptide microarray binding signal ([2]; peptide region: H3 1-13, peptide modifications: H3K4ac H3T6ph, binder concentration: 10 nM): 0.0574 ± 0.0059
- peptide microarray binding signal ([2]; peptide region: H3 1-13, peptide modifications: H3K4ac H3T6ph, binder concentration: 100 nM): 0.0396 ± 0.0055
- peptide microarray binding signal [3, 15]: 0.00242 ± 0.00029
- peptide microarray binding signal [3, 16]: 0.00417 ± 0.00026
- peptide microarray binding signal [4, 15]: 0.0013 ± 0.00014
- peptide microarray binding signal [4, 16]: 0.000923 ± 9.6e-06

B7: H2B 17-29 A V T K A Q K Kac D G K K R (peptide)
chain: AVTKAQKKDGKKR
- peptide microarray binding signal ([1]; peptide region: H2B 17-29, peptide modifications: H2BK24ac, binder concentration: 50 nM): 0.00295 ± 0.00019
- peptide microarray binding signal ([1]; peptide region: H2B 17-29, peptide modifications: H2BK24ac, binder concentration: 500 nM): 0.00762 ± 0.00062
- peptide microarray binding signal ([2]; peptide region: H2B 17-29, peptide modifications: H2BK24ac, binder concentration: 10 nM): 0.00609 ± 0.00052
- peptide microarray binding signal ([2]; peptide region: H2B 17-29, peptide modifications: H2BK24ac, binder concentration: 100 nM): 0.0283 ± 0.032
- peptide microarray binding signal [3, 17]: 0.0013 ± 8.9e-05
- peptide microarray binding signal [3, 18]: 0.000742
- peptide microarray binding signal [4, 17]: 0.000347 ± 3.5e-06
- peptide microarray binding signal [4, 18]: 0.000577 ± 6.2e-06

B8: H2B 17-29 A V T K A Q Kac K D G Kac K R (peptide)
chain: AVTKAQKKDGKKR
- peptide microarray binding signal ([1]; peptide region: H2B 17-29, peptide modifications: H2BK23ac H2BK27ac, binder concentration: 50 nM): 0.0053 ± 0.00061
- peptide microarray binding signal ([1]; peptide region: H2B 17-29, peptide modifications: H2BK23ac H2BK27ac, binder concentration: 500 nM): 0.00781 ± 0.00049
- peptide microarray binding signal ([2]; peptide region: H2B 17-29, peptide modifications: H2BK23ac H2BK27ac, binder concentration: 10 nM): 0.00722 ± 0.00015
- peptide microarray binding signal ([2]; peptide region: H2B 17-29, peptide modifications: H2BK23ac H2BK27ac, binder concentration: 100 nM): 0.00751 ± 0.001
- peptide microarray binding signal [3, 19]: 0.0021 ± 0.00039
- peptide microarray binding signal [3, 20]: 0.000856 ± 8.9e-06
- peptide microarray binding signal [4, 19]: 0.000604 ± 2e-05
- peptide microarray binding signal [4, 20]: 0.000923 ± 9.6e-06

B9: H2B 17-29 A V T K A Q Kac K D G K K R (peptide)
chain: AVTKAQKKDGKKR
- peptide microarray binding signal ([1]; peptide region: H2B 17-29, peptide modifications: H2BK23ac, binder concentration: 50 nM): 0.00376 ± 0.00013
- peptide microarray binding signal ([1]; peptide region: H2B 17-29, peptide modifications: H2BK23ac, binder concentration: 500 nM): 0.00514 ± 0.0009
- peptide microarray binding signal ([2]; peptide region: H2B 17-29, peptide modifications: H2BK23ac, binder concentration: 10 nM): 0.00424 ± 9.6e-05
- peptide microarray binding signal ([2]; peptide region: H2B 17-29, peptide modifications: H2BK23ac, binder concentration: 100 nM): 0.00666 ± 0.00022
- peptide microarray binding signal [3, 21]: 0.00051 ± 9.7e-05
- peptide microarray binding signal [3, 22]: 0.000742
- peptide microarray binding signal [4, 21]: 0.000498 ± 3.6e-05
- peptide microarray binding signal [4, 22]: 0.00104 ± 1.1e-05

B10: H3 1-13 A R T Kac Q T A R Kme S T G G (peptide)
chain: ARTKQTARKSTGG
- peptide microarray binding signal ([1]; peptide region: H3 1-13, peptide modifications: H3K4ac H3K9me1, binder concentration: 50 nM): 0.00809 ± 0.00079
- peptide microarray binding signal ([1]; peptide region: H3 1-13, peptide modifications: H3K4ac H3K9me1, binder concentration: 500 nM): 0.0149 ± 0.0037
- peptide microarray binding signal ([2]; peptide region: H3 1-13, peptide modifications: H3K4ac H3K9me1, binder concentration: 10 nM): 0.0703 ± 0.011
- peptide microarray binding signal ([2]; peptide region: H3 1-13, peptide modifications: H3K4ac H3K9me1, binder concentration: 100 nM): 0.1 ± 0.035
- peptide microarray binding signal [3, 23]: 0.00664 ± 0.0014
- peptide microarray binding signal [3, 24]: 0.0205 ± 0.012
- peptide microarray binding signal [4, 23]: 0.00574 ± 0.00077
- peptide microarray binding signal [4, 24]: 0.00565 ± 0.00024
